GPT2 inh: Primary qHTS assay for inhibitors of Glutamate pyruvate transaminase 2 (GPT2). Alanine aminotransferase 2 (Homo sapiens), Q8TD30. Recombinant GPT2, coupled pyruvate oxidase/HRP Amplex Red fluorescence. Potency, µM (highest dose often 57.7 µM), hits mostly inhibitors. 100,000 compounds, 0.25% hits. AID 1671188, 2021; further: nearly all actives have a fitted effect of over 60% in size
Target sequence (Q8TD30 whole entry, looked up): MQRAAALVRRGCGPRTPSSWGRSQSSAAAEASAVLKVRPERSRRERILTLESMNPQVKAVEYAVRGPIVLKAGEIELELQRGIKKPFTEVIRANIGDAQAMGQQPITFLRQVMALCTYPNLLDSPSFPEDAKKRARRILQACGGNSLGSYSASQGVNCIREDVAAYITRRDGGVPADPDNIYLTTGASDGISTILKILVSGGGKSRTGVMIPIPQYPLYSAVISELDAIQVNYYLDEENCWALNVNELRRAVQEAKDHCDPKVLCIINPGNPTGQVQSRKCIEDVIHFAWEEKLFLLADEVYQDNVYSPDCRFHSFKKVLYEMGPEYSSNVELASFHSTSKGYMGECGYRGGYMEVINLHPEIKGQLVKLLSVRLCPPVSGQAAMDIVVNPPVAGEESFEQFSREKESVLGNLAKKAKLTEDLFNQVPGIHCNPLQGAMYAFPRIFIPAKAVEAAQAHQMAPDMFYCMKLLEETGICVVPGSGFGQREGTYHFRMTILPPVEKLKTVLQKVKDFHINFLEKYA
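Fluorescence read-out: pyruvate from GPT2 turnover coupled to pyruvate oxidase, HRP and Amplex Red (0.2mM ThPP, 0.2U/mL PO and HRP, 50uM Amplex final). Substrates 250uM a-KG, 2mM L-alanine; enzyme 10ng/uL; 30 min RT.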
SNCA viab count: GF-AFC viability counterscreen for inhibitors of alpha-synuclein gene (SNCA) expression; AID 1671193, 2021; HEK-293-SNCA-luc viability, GF-AFC fluorescence, 24 h; 150,000 compounds, 0.12% hits; Potency, µM (doses to about 57.1 µM), most hits filed as cytotoxic; further: nearly all actives have a fitted effect of over 30% in size
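HEK-293-SNCA-luc cells (1500/well) plated 24 h, then exposed 24 h to a dilution series; GF-AFC added 30 min at 37C, fluorescence 405/540 nm; normalised to medium-only and DMSO wells, Hill fit.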
SNCA expr inh: Primary qHTS assay for inhibitors of alpha-synuclein gene (SNCA) expression | HEK-293 SNCA-luciferase knock-in, luminescence, 24 h | Potency, µM (doses to about 57.2 µM), most hits filed as inhibitors | 140,000 compounds, 0.17% hits; further: nearly all actives have a fitted effect of over 45% in size
GPT2 conf: Confirmatory qHTS assay for inhibitors of Glutamate pyruvate transaminase 2 (GPT2); 95 compounds, 90% hits; shares compounds with GPT2 inh; AID 1671187, 2021; Potency, µM, usual class: inhibitors; GPT2 enzyme, coupled Amplex Red pyruvate fluorescence
Large screens that a line does not name were inactive (follow-up assays come after a bar, where shown); ! = a repeat was not active. The list is not random: actives were taken first. Their share in the collection is about 0.36%. The call rests on the fitted dose curve; in most records, active means well fitted curve in the direction sought with a large enough effect; inconclusive means small, poorly fitted or top-dose-only effect, or another doubt; inactive means no such curve, though single readings can be large; an effect the other way counts as inactive or inconclusive.

CN(C)CCc1c[nH]c2cccc(O)c12	GPT2 inh 10µM
Cc1ccsc1C(=O)N1[C@H]2CC[C@@H]1c1cnc(-c3ccccc3)nc1C2	none
CCOC(=O)[C@H]1CN(C(=O)c2ccc(SC)cc2)[C@]2(C)C(=O)N(CC3CC3)c3ccccc3[C@H]12	SNCA viab count inconclusive, SNCA expr inh inconclusive
Cc1[nH]nc2ccc(-c3cncc(OC[C@@H](N)Cc4c[nH]c5ccccc45)c3)cc12	GPT2 inh inconclusive, SNCA viab count 19µM!, SNCA expr inh 0.11µM
c1ccc2c(c1)Nc1ccccc1S2	GPT2 inh 11µM! | GPT2 conf 2.8
CN1CCCCC1Cn1cc(C(=O)c2cc([N+](=O)[O-])ccc2I)c2ccccc21 (stereo not drawn)	GPT2 inh inconclusive, SNCA viab count 24µM (no result: SNCA expr inh)
COc1ccc(NC(=O)OC[C@H]2C[C@@H]3CCN2C[C@@H]3c2cc(C3CCCC3)nc(-c3ccncc3)n2)cc1	SNCA viab count inconclusive
Cc1nc(-c2ccco2)cc([C@H]2CN3CC[C@H]2C[C@@H]3CNC(=O)NC2CCCCC2)n1	none
CC(C)(O)/C=C/C(=O)[C@](C)(O)[C@H]1[C@H](O)C[C@@]2(C)[C@@H]3CC=C4[C@@H](C[C@H](O)C(=O)C4(C)C)[C@]3(C)C(=O)C[C@]12C	SNCA viab count inconclusive (no result: SNCA expr inh)
CCOC(=O)[C@H]1CN(C(=O)Cc2ccc(OC)cc2)[C@]2(C)C(=O)N(CC3CC3)c3ccccc3[C@H]12	SNCA viab count inconclusive
CCOC(=O)[C@H]1CN(C(=O)Nc2ccccc2)[C@]2(C)C(=O)N(CC3CC3)c3ccccc3[C@H]12	none
CCOC(=O)[C@H]1CN(C(=O)c2ccc(Cl)cc2)[C@]2(C)C(=O)N(CC3CC3)c3ccccc3[C@H]12	none
CC1=C(O)C(=O)C=C2C1=CC=C1[C@@]2(C)CC[C@@]2(C)[C@@H]3C[C@](C)(C(=O)O)CC[C@]3(C)CC[C@]12C	SNCA viab count 22µM, SNCA expr inh 7.6µM
CC(N)Cc1c[nH]c2ccccc12 (stereo not drawn)	none (no result: SNCA expr inh)
Cc1nc(-c2cccs2)cc([C@H]2CN3CC[C@H]2C[C@@H]3CO)n1	SNCA expr inh 3.5µM
CC(C)(O)C=CC(=O)[C@](C)(O)[C@H]1[C@H](O)C[C@]2(C)[C@@H]3CC=C4[C@@H](C=C(O)C(=O)C4(C)C)[C@]3(C)C(=O)C[C@@]12C	GPT2 inh inconclusive, SNCA viab count inconclusive, SNCA expr inh 14µM
CCCCCOc1cc2c(cc1-c1cc(/C=C/C(=O)O)ccc1O)C(C)(C)CCC2(C)C	SNCA viab count inconclusive (no result: SNCA expr inh)
COc1ccc(OC)c(NC(=O)Cn2cc(C(=O)c3ccccc3F)c3ccccc32)c1	none (no result: GPT2 inh)
COc1ccc(C(=O)N2[C@H]3CC[C@@H]2c2cnc(-c4ccc(F)cc4)nc2C3)c(OC)c1	none
CC[C@H]1CN2CC[C@H]1C[C@@H]2CNC(=S)Nc1ccc(N(C)C)cc1	GPT2 inh 8.9µM
CN(C)CCc1c[nH]c2ccc(O)cc12	none
C[C@@]1(C(=O)O)CC[C@]2(C)CC[C@]3(C)C4=CC(=O)c5cc(O)c(O)cc5[C@]4(C)CC[C@@]3(C)[C@@H]2C1	none (no result: SNCA expr inh)
CCOC(=O)[C@H]1CN(S(=O)(=O)c2ccccc2)[C@]2(C)C(=O)N(CC3CC3)c3ccccc3[C@H]12	none
CN(N=O)c1ccc(O)c(O)c1	GPT2 inh 3.2µM
CCOC(=O)[C@H]1CN(C(=O)CC(C)(C)C)[C@]2(C)C(=O)N(CC3CC3)c3ccccc3[C@H]12	none
COCCn1c(C)cc(C(=O)N2[C@H]3CC[C@@H]2c2cnc(-c4ccc(F)cc4)nc2C3)c1C	SNCA viab count inconclusive, SNCA expr inh 25µM
CCOC(=O)[C@H]1CN(C(=O)c2ccc(F)cc2)[C@]2(C)C(=O)N(CC3CC3)c3ccccc3[C@H]12	none
Cc1nc(-c2cccs2)cc([C@H]2CN3CC[C@H]2C[C@@H]3CNC(=O)C(C)(C)C)n1	none
O=C(Cc1cccc(Cl)c1)N1CCN(Cc2ccccc2-c2ccccc2F)CC1	none
CC[C@H]1CN2CC[C@H]1C[C@@H]2CNC(=O)Nc1ccc(C(C)(C)C)cc1	none

Bioassay records as filed in PubChem BioAssay.
